Measurements reported in ChEMBL document CHEMBL3988442, “University of Dundee, Small-Polar-MMV Screening Library” (2021).
About 13,000 (27%) of roughly 48,000 compounds showed an effect of 50% or more. The list shows a part of the results.

System: Wolbachia pipientis
Assay: Anti-Wolbachia Cell-Based Screen
Format: functional
Set-up: scale not given: in the data most compounds retested in dose-response had high values
Settings: 5 µM

Compound | Percent Effect [%]
CCS(=O)(=O)CCNC(=O)NCc1ccccc1-n1cccn1 | -14.43
c1ccc2c3c([nH]c2c1)CN(Cc1cc2n(n1)CCNC2)CC3 | -25.6
CCn1c(NCc2ccco2)nc2c(C)nn(C)c2c1=O | 25.01
CCN1CCN(C(=O)NCc2cc[nH]n2)CC1 | 108.7
Cc1ccc(NC2CCN(C(=O)c3sccc3C3CC3)CC2)nn1 | 97.28
CC(CC(=O)Nc1ncn(CC(=O)NCc2ccccc2)n1)C1CC1 (stereo not given) | -9.655
CCc1nc(C2CCCN2C(=O)Cc2cccs2)no1 (stereo not given) | 95.79
CO[C@H]1CN(Cc2ccccc2F)[C@@H]2CCCO[C@H]12 | 2.761
CCCN(c1ccccc1C(=O)O)S(=O)(=O)c1cccc2cccnc12 | -16.07
CC(C)(C)N1CC(C(=O)N2CCN(CCn3cccc3)CC2)CC1=O (stereo not given) | -2.783
COCCN1CCC(CNC(=O)C2(c3cccc(C)c3)CC2)CC1 | 2.355
Cc1noc(C)c1CN1CCn2c(CN3CCN(C)CC3)cnc2C1.O=C(O)C(F)(F)F.O=C(O)C(F)(F)F.O=C(O)C(F)(F)F | -4.762
Cc1ccccc1C(O)CNC(=O)Cc1ccc(F)cc1 (stereo not given) | -16.74
Cc1ncnc2c1CCN(C(=O)c1ccsc1)CC2 | -12.52
CCn1cnnc1CNC(=O)N1CCOC(c2ccccc2Cl)C1 (stereo not given) | -10.89
COCCOCC(=O)N(Cc1cccc(C)c1)C(C)C | -6.619
O=C(NCc1ccccn1)C1CN(c2nc3ccccc3s2)CCN1 (stereo not given) | 4.696
O=C(O)C(F)(F)F.O=C(O)C(F)(F)F.O=C(O)C(F)(F)F.c1cncc(OCc2n[nH]c3c2CN(Cc2cccs2)C3)c1 | -32.3
NCCn1cc(C(=O)NCc2ccccc2-n2cccn2)nn1 | -2.966
CCc1nc(CC(=O)N2CCn3c(nnc3C(F)(F)F)C2)cs1 | -0.3988
Cc1nc(CN2CCC(Oc3ccc(F)cc3C)(C(=O)O)CC2)co1 | -0.386
Cn1c(C2CC2)nc2cc(NC(=O)C3CC=CC3)ccc21 | -5.037
Cc1cnn(C2CCCN(C(=O)CCc3cscn3)C2)c1 (stereo not given) | 115.3
CCc1noc(C)c1C(=O)N1CCC2(CCCN(CC(C)(C)C)C2=O)C1 (stereo not given) | 101.6
O=C(c1cc(Cl)ccc1OC1CCN(C2CCCC2)CC1)N1CCCO1 | -1.079

Compound | Percent Effect [%]
CC1(CCNC(=O)NCc2ccsc2)OCCO1 | -10.92
Cc1nc(CN2CCCC2C(=O)OCc2ccccc2)oc1C (stereo not given) | 2.818
Cc1ccc(CC(=O)N2CCCC(c3n[nH]c4nccnc34)C2)cc1 (stereo not given) | 102
CS(=O)(=O)N1CCn2c(C(=O)N3CCOCC3)cnc2C1 | -13.12
Cc1ccccc1N1CCCN(CC2(O)CCCNC2)CC1 (stereo not given) | -10.43
Cc1ccc(OC2(C(=O)O)CCN(C(=O)c3ccsc3)CC2)cn1 | -3.963
Cc1noc(OCCOc2cccc(C#N)c2)n1 | 0.996
Cl.Fc1ccccc1Cn1c(C2CCNCC2)cc2cccnc21 | 115.9
CCCc1nnc(N2CCN(Cc3ccccc3OC)CC2)o1 | 96.58
CN1C(=O)CC2(CCN(S(=O)(=O)N(C)C)CC2)c2ccccc21 | -6.476
CCO[C@@H]1CC[C@H]2[C@H]1OCCN2C(=O)C1CCOCC1 | 0.9043
CCNc1ncnc2c1CN(C1CCCNCC1)C(=O)CN2C (stereo not given) | 112.3
CC1(C)CN(C(=O)c2ccc3nncn3c2)CCS1 | -32.23
CCCc1nnc(N2CCN(c3ccccc3OCC)CC2)o1 | 99.15
CCn1ccnc1CN(C)C1CCCN(Cc2ccccc2F)C1 (stereo not given) | -12.96
CC1=Nc2c(c(=O)[nH]n2C2CCOCC2)C(c2cccc(Br)c2)S1 (stereo not given) | 2.755
NC(=O)NCC(=O)N1C[C@H]2CC[C@@H]1CN(Cc1ccccc1)C2 | -2.465
CC(C)CC1SCC(=O)Nc2c1cnn2-c1ccc(F)cc1 (stereo not given) | 52.58
CCc1nc(CN2CCCC(NCc3nnc(C4CC4)o3)C2)no1 (stereo not given) | 5.014
CS(=O)(=O)Cc1ccc(OCc2ccc(F)cc2)cc1 | -17.41
CCCc1cc(=O)[nH]c2nnc(SCC(=O)NCc3ccc(C)cc3)n12 | -24
CN(C)C(=O)COC[C@]12COC[C@H]1CN(CCc1ccccc1)C2.O=C(O)C(F)(F)F | 103
O=C(C1CCOCC1)N1C[C@H]2C[C@H](OCc3ccccc3)C[C@H]2C1 | 85.95
CN(C)CCn1ccnc1C1CCN(C(=O)CCc2cccnc2)CC1 | -5.205
COCCN(CC1CCCO1)C(=O)CCNC(=O)c1ccccc1F (stereo not given) | 6.163
